Sfp PPTase inh = Sfp phosphopantetheinyl transferase inhibition; Biochemical Sfp PPTase activity, qHTS; 310,000 compounds, 3.5% hits; Potency, µM, most hits filed as inhibitors;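 further: the enzyme is Sfp with the accession as filed and its product quenches rhodamine fluorescence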
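Fluorescence-quenching assay: 15 nM Sfp-PPTase preincubated 15 min at room temperature with compound, then 5 uM rhodamine-CoA and 12.5 uM BHQ-2-labelled YbbR peptide added. Fluorescence (ex 525/em 598 nm) read at start and after 30 min; difference gives rate.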
RORg inh = blocks mouse ROR gamma transcriptional activity | Drosophila S2 Gal4-RORgamma UAS-luciferase reporter, 20 h | Potency, µM (series often up to 53.6 µM), hits mostly inhibitors | 310,000 compounds, 5.4% hits | AID 2551 | P51450; further: nearly all actives have a fitted effect of over 60% in size
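Stable Schneider cell line, Gal4 DNA-binding domain fused to ROR gamma, UAS-luciferase. Cmpd 1 hr RT → CuSO4 700 uM final → 20 hr RT → luciferase reagent 10 min → luminescence.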
ClpP mod = qHTS Assay for Activators of ClpP; purified B. subtilis ClpP, FRET peptide cleavage, 20 min; ATP-dependent Clp protease proteolytic subunit (Bacillus subtilis (strain 168)), P80244; 340,000 compounds, 1.9% hits; Potency, µM (highest dose often 57.5 µM); active means well fitted falling curve with a large enough effect; inconclusive means small, poorly fitted or top-dose-only effect; inactive means no such curve, though single readings can be large or run the other way; further: the source files actives as falling curves though it sought activators and does not explain the sign; nearly all actives have a fitted effect of over 65% in size
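ClpP 10 microg/mL final, pH 8 Tris/KCl buffer with BSA, glycerol, Tween-20; compound pinned in; FRET-FV substrate; RT 20 min; Ex320/Em430; ΔFRET vs ADEP 5.8 microM, DMSO, no enzyme.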
VP16 counter = counter-screen for ROR gamma inhibitors: Gal4-VP16 reporter | Drosophila S2 Gal4-VP16 UAS-luciferase, luminescence, 20 h | Potency, µM (top dose mostly 53.6 µM), usual class: inhibitors | 310,000 compounds, 3.5% hits | AID 2546;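 further: Gal4-VP16 expression switched on by copper sulfate through the metallothionein promoter; nearly all actives have a fitted effect of over 50% in size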
PINK1 modulator = changes PINK1 expression; 410,000 compounds, 0.2% hits; Potency, µM (highest dose often 76.6 µM), actives largely listed as activators; AID 624263; PINK1 immunofluorescence, high-content cytometry, 24 h; active means well fitted activation curve with a large enough effect; inconclusive means small, poorly fitted or top-dose-only effect; cell line not stated here; further: nearly all actives have a fitted effect of over 65% in size
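Measures PINK1 amount and localization on or inside mitochondria by immunofluorescence. Stable cells get compounds at 5 concentrations for 24 hours before fixation and staining; CCCP controls included.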
Epigenetic derep = epigenetic control regulation, reporter derepression. 280,000 compounds, 0.2% hits. murine LDR cells, GFP reporter derepression, 30 h. Potency, µM (highest dose often 53.9 µM), most hits filed as activators. AID 1865; further: nearly all actives have a fitted effect of over 60% in size
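GFP-positive cell count by laser-scanning cytometry (objects 20–120 um) after 30 h, 37 C compound exposure of murine LDR cells; reporter is CMV-GFP integrated at a silenced locus, inducible by HDAC or DNMT inhibitors.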
Each line names hits and unclear results; the compound was inactive in the other large screens; ! = a repeat was not active. A selection: hits, their analogues and other compounds. The true share with any hit is near 8.1%. Unless noted, the call rests on the fitted dose curve; in most records, active means well fitted curve in the direction sought with a large enough effect; inconclusive means small, poorly fitted or top-dose-only effect, or another doubt; inactive means no such curve, though single readings can be large; an effect the other way counts as inactive or inconclusive.

COc1cc(=O)n2c(c1C(=O)N(C)Cc1nonc1C)CCN(C(=O)C1C(C)(C)C1(C)C)CC2	none (no result: Sfp PPTase inh, RORg inh, ClpP mod, VP16 counter, Epigenetic derep)
CCOc1ccc2nc(N=Nc3c(O)[nH]c(=S)[nH]c3=O)sc2c1	Sfp PPTase inh 56µM (no result: ClpP mod)
CN[C@@H]1C[C@H](c2ccc(Cl)c(Cl)c2)c2ccccc21	Sfp PPTase inh inconclusive, RORg inh inconclusive, VP16 counter inconclusive (no result: ClpP mod, PINK1 modulator)
O=C(Nc1ccc(Br)cc1)c1ccc(Cl)c(S(=O)(=O)N2CCCCCC2)c1	none (no result: Sfp PPTase inh, RORg inh, VP16 counter)
CC(=O)N1CCC2(CC1)CC(=O)c1cc(OCC(=O)N3CCN(C)CC3)ccc1O2	ClpP mod 20µM, PINK1 modulator inconclusive
COc1ccc(/C=C2/C(=O)NC(=O)N(c3ccccc3)C2=O)cc1CN1C(=O)c2ccccc2C1=O	Sfp PPTase inh 50µM
CC(=O)C1=C(O)[C@@H]2[C@@H]3c4c[nH]c5cccc(c45)C[C@@H]3C(C)(C)N2C1=O	none (no result: ClpP mod, PINK1 modulator)
CC(C)[C@@]1(NC(=O)[C@@H]2C[C@@H]3c4cccc5[nH]cc(c45)C[C@H]3N(C)C2)O[C@@]2(O)[C@@H]3CCCN3C(=O)[C@H](Cc3ccccc3)N2C1=O	Sfp PPTase inh 79µM!, RORg inh 2.8µM!, VP16 counter inconclusive, Epigenetic derep 22µM!
COc1ccc(/C=C2/C(=O)NC(=S)N(C3CC3)C2=O)cc1CN1C(=O)c2ccccc2C1=O	Sfp PPTase inh 25µM, ClpP mod inconclusive, PINK1 modulator inconclusive
Cc1cc(/C=C2\C(=O)NC(=O)N(c3cccc(Br)c3)C2=O)c(C)n1C	PINK1 modulator inconclusive
CCOC(=O)N1CCN(Cc2cn3ccccc3n2)CC1	Sfp PPTase inh 56µM
CCC(=O)CCCCC[C@@H]1NC(=O)[C@H]2CCCCN2C(=O)[C@H]([C@@H](C)CC)NC(=O)[C@H](Cc2cn(OC)c3ccccc23)NC1=O	none (no result: ClpP mod, PINK1 modulator, Epigenetic derep)
CCC(C)C(=O)c1c(O)c(C)c2oc3c(C)c(O)c(C(=O)C(C)CC)c(O)c3c2c1O (stereo unspecified)	RORg inh inconclusive, VP16 counter inconclusive, PINK1 modulator 16µM (no result: ClpP mod)
COc1cc(/C=C2/C(=O)NC(=O)N(c3ccccc3)C2=O)ccc1O	Sfp PPTase inh 8.9µM
Cc1ccc(CC(=O)N2CCN(Cc3ccccc3)CC2)cc1	none
Nc1ncnc2c1ncn2[C@@H]1O[C@H](COP(=O)(O)OP(=O)(O)OP(=O)(O)O)[C@H]2OC3(O[C@H]21)C([N+](=O)[O-])=CC(=[N+]([O-])[O-])C=C3[N+](=O)[O-] (stereo partly specified)	Sfp PPTase inh 8.9µM (no result: ClpP mod, PINK1 modulator)
COC(C)C(O)(C(=O)OC1=CCN2CC[C@H](O)[C@H]12)C(C)C (stereo partly specified)	none (no result: ClpP mod, PINK1 modulator)
COC(=O)C(O)(c1ccc(NC(=S)NC(=O)c2ccc(Cl)cc2Cl)c(C)c1)C(F)(F)F (stereo unspecified)	RORg inh 8.9µM, VP16 counter inconclusive
O=C(Nc1cc(C(F)(F)F)cc(C(F)(F)F)c1)c1cccn(Cc2ccccc2Cl)c1=O	none (no result: Sfp PPTase inh, RORg inh, VP16 counter)
CCC(C)n1c(O)c(C=NC(C)c2ccccc2)c(=O)[nH]c1=S (stereo unspecified)	RORg inh inconclusive, VP16 counter inconclusive (no result: ClpP mod)
CC(C)[C@H]1C(=O)N2CCC[C@H]2[C@]2(O)O[C@](NC(=O)[C@@H]3C=C4c5cccc6[nH]cc(c56)C[C@H]4N(C)C3)(C(C)C)C(=O)N12	Sfp PPTase inh 56µM
CCCCC1(CCCC)C(=O)NC(=Nc2cccc(C)c2)NC1=O	PINK1 modulator 16µM
COc1ccccc1N1C(=O)NC(=O)/C(=C\c2cnn(-c3ccccc3)c2)C1=O	Sfp PPTase inh 32µM (no result: ClpP mod)
CC(C)C[C@H](NC(=O)[C@@H](N)Cc1ccccc1)C(=O)N[C@@H](Cc1ccccc1)C(=O)N[C@@H](CCC(N)=O)C(=O)N1CCC[C@H]1C(=O)N[C@@H](CCC(N)=O)C(=O)N[C@@H](CCCN=C(N)N)C(=O)N[C@@H](Cc1ccccc1)C(N)=O	none (no result: ClpP mod, PINK1 modulator, Epigenetic derep)
CC(=O)NC1N=C(C)N(c2ccccc2)C1=O (stereo unspecified)	Sfp PPTase inh 40µM
Cn1ccnc1P(=S)(c1nccn1C)c1nccn1C	Sfp PPTase inh 50µM (no result: PINK1 modulator)
COc1cccc(N2C(=O)NC(=O)/C(=C/c3ccc4c(c3)Cc3ccccc3-4)C2=O)c1	Sfp PPTase inh 56µM, VP16 counter inconclusive
COC[C@]12CN(C=O)C3C4C(OC)C1[C@@]3(C1CC3(O)C(OC)C(O)C4(OC(C)=O)C1C3OC(=O)c1ccccc1)[C@@H](OC)CC2O (stereo partly specified)	none (no result: ClpP mod)
CCOC(=O)C(O)(c1ccc(NC(=S)NC(=O)c2ccc(Cl)cc2Cl)c(C)c1)C(F)(F)F (stereo unspecified)	RORg inh 13µM, VP16 counter inconclusive, PINK1 modulator inconclusive
COC(=O)[C@@]1(Cc2ccccc2)[C@H]2c3cc(C(=O)N(C)C)n(C)c3C[C@H]2CN1C(=O)c1ccccc1	none (no result: ClpP mod, PINK1 modulator)
CCOc1cc(/C=C2/C(=O)NC(=O)N(c3ccc(CC)cc3)C2=O)ccc1OC(=O)c1cccs1	Sfp PPTase inh 79µM
C[C@]12CCC3C(CC[C@]4(O)C[C@@H](O)CC[C@]34C=O)[C@@]1(O)CC[C@@H]2C1=CC(=O)OC1 (stereo partly specified)	none (no result: ClpP mod, PINK1 modulator)
CCC(C)n1c(O)c(C(c2ccccn2)c2c(O)n(C(C)CC)c(=S)[nH]c2=O)c(=O)[nH]c1=S (stereo unspecified)	Sfp PPTase inh 50µM
CC(=O)N1CCC2(CC1)CC(=O)c1cc(OCC(=O)N3CCC4(CC3)OCCO4)ccc1O2	none
CCOC(=O)C1CCN(/C=C2/C(=O)NC(=O)N(c3ccc(OCC)cc3)C2=O)CC1	none (no result: PINK1 modulator)
Cc1ccc2oc(=O)c(-c3nc4ccc(C)cc4[nH]3)cc2c1	Epigenetic derep 16µM (no result: Sfp PPTase inh, RORg inh, VP16 counter)
CCOC(=O)C(NC(=O)CC)(Nc1ccc(C(O)(C(=O)OCC)C(F)(F)F)cc1C)C(F)(F)F (stereo unspecified)	none
O=S(=O)(CCN1CCN(c2ccccn2)CC1)c1ccc(Cl)cc1Cl	ClpP mod inconclusive
COc1ccc(N2CC(C(=O)NCc3ccco3)CC2=O)cc1 (stereo unspecified)	Sfp PPTase inh inconclusive (no result: ClpP mod)
O=C(Nc1cc(C(F)(F)F)cc(C(F)(F)F)c1)c1cc(Cl)ccc1O	RORg inh 0.89µM, VP16 counter 1µM (no result: ClpP mod, PINK1 modulator, Epigenetic derep)
Cn1ccnc1P(=S)(c1nccn1C)N1CCOCC1	Sfp PPTase inh inconclusive
CC(C)[C@H](NC(=O)[C@H](CCC(=O)O)NC(=O)[C@H](Cc1ccccc1)NC(=O)[C@H](C)NC(=O)[C@@H](N)Cc1ccc(O)cc1)C(=O)N[C@H](C(=O)NCC(N)=O)C(C)C	none (no result: RORg inh, ClpP mod, VP16 counter, PINK1 modulator)
